Some test systems named below: SR leukemia; RPMI-8226 leukemia; OVCAR-8 ovarian; OVCAR-5 ovarian; OVCAR-4 ovarian; SK-OV-3 ovarian; IGROV1 ovarian; OVCAR-3 ovarian; HS 578T breast; NCI/ADR-RES ovarian; T-47D breast; BT-549 breast; MDA-MB-435 melanoma; SW-620 colon; MCF7 breast; HCT-116 colon; HCC-2998 colon; KM12 colon.
Common to all, as to assay: NCI-60 one-dose screen, 48 h (100 = growth as untreated, 0 = no growth, -100 = all killed)
Common to all, as to conditions: 10 µM unless noted

Structures are written as SMILES. This is part of a sample that, as a whole, favours compounds with a hit. Of some 83,000 tested, about 20% had one in any assay.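 Single-dose data. Exposure time 48 hours. Values below 10 considered active.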 A number with no mark means an inactive call. Calls of active or inactive are those of the source.

Turning to `COc1ccc(C2=Nc3c/c(=C\c4c(O)[nH]c5cc(Cl)ccc45)ccc3=N2)cc1`, the growth was 17% in the test on SR leukemia; 62.8% with RPMI-8226 leukemia; 71.9% in the test with OVCAR-8 ovarian; 77.5% in the test with OVCAR-5 ovarian; 90.8% with OVCAR-4 ovarian; 46.4% in the test with SK-OV-3 ovarian. Also, the growth was 86.9% with IGROV1 ovarian; 27% in the test on OVCAR-3 ovarian; 81.7% in the test with HS 578T breast; 56.4% in the test on NCI/ADR-RES ovarian; 71.7% in the test on T-47D breast; 77.5% in the test with BT-549 breast. The growth in the test with MDA-MB-435 melanoma was 3.01% (active); with SW-620 colon it was 57.9%; in the test on MCF7 breast, 36.2%; in the test with HCT-116 colon, 70.7%; with HCC-2998 colon, 73.6%; with KM12 colon, 49.5%.

In the case of `CC(=O)c1c(Nc2ccc(F)c(F)c2F)[nH]c2c(F)cc(F)cc2c1=O`, the growth in the test on SR leukemia was 8.21% (active); in the test on RPMI-8226 leukemia it was -10.6% (active); with OVCAR-8 ovarian it was 5.38% (active); in the test with OVCAR-5 ovarian, 12.8%; with OVCAR-4 ovarian, 12.1%; with SK-OV-3 ovarian, -4.26% (active). For the same compound, the growth was 16.2% in the test with IGROV1 ovarian; 7.99% (active) in the test on OVCAR-3 ovarian; 4.13% (active) in the test on HS 578T breast; 1.67% (active) with NCI/ADR-RES ovarian; -14.3% (active) in the test on T-47D breast; 2.13% (active) with BT-549 breast. For the same compound, the growth with MDA-MB-435 melanoma is -14.4% (active); in the test with SW-620 colon it was 7.98% (active); in the test with MCF7 breast it was 0.843% (active); in the test with HCT-116 colon, 3.09% (active); in the test with HCC-2998 colon it was 7.96% (active); in the test with KM12 colon it was 2.32% (active).

In the case of `Cn1c(=O)c2c(nc(NC3=NS(=O)(=O)c4ccccc43)n2Cc2ccccc2)n(C)c1=O`, the growth in the test with SR leukemia was 108%; in the test with RPMI-8226 leukemia it was 103%; in the test on OVCAR-8 ovarian it was 99.5%; in the test with OVCAR-5 ovarian it was 99.6%; with OVCAR-4 ovarian, 103%; with SK-OV-3 ovarian, 97.5%. Besides, the growth is 95.5% in the test with IGROV1 ovarian; 110% in the test on OVCAR-3 ovarian; 96.5% in the test with HS 578T breast; 103% in the test on NCI/ADR-RES ovarian; 115% in the test on T-47D breast; 106% in the test on BT-549 breast. For the same compound, the growth in the test with MDA-MB-435 melanoma was 101%; with SW-620 colon, 102%; with MCF7 breast, 88.7%; in the test on HCT-116 colon, 103%; in the test on HCC-2998 colon it was 107%; in the test with KM12 colon, 99.9%.

`O=c1[nH]cnc2c1C(c1ccc(Br)cc1)c1sc3c(F)cccc3c1O2` (centres undefined): the growth was 54.7% in the test with SR leukemia; 60.4% with RPMI-8226 leukemia; 95.3% in the test on OVCAR-8 ovarian; 90.7% in the test on OVCAR-5 ovarian; 94.9% with OVCAR-4 ovarian; 117% in the test on SK-OV-3 ovarian. Moreover, the growth was 84.4% with IGROV1 ovarian; 107% in the test with OVCAR-3 ovarian; 85.2% with HS 578T breast; 100% in the test on NCI/ADR-RES ovarian; 83.9% in the test with T-47D breast; 99.1% in the test with BT-549 breast. Also, the growth in the test on MDA-MB-435 melanoma is 100%; in the test with SW-620 colon it was 90.6%; in the test with MCF7 breast, 77.3%; in the test with HCT-116 colon, 98.9%; in the test with HCC-2998 colon, 111%; in the test on KM12 colon, 88.8%.

With `CCOC(=O)C(=Cc1cccc(C#N)c1)C(=O)OCC`, the growth in the test on SR leukemia is 7.73% (active); in the test on RPMI-8226 leukemia, 15.1%; with OVCAR-8 ovarian it was 71.6%; in the test with OVCAR-5 ovarian, 60.1%; in the test with OVCAR-4 ovarian, 88.2%; with SK-OV-3 ovarian it was 91.3%. Besides, the growth in the test on IGROV1 ovarian was 59.8%; with OVCAR-3 ovarian, 61.2%; with HS 578T breast it was 93.9%; in the test with NCI/ADR-RES ovarian, 47.6%; with T-47D breast, 38.8%; in the test with BT-549 breast, 71.2%. Further, the growth with MDA-MB-435 melanoma was 55.4%; with SW-620 colon, 27.9%; in the test on MCF7 breast, 24.3%; in the test with HCT-116 colon, 20.9%; with HCC-2998 colon, 110%; with KM12 colon, 54.8%.

On to `Cc1cc(C(=O)Nc2cc(Nc3ncccc3-c3ncnc4nc[nH]c34)ccc2F)cc(C(F)(F)F)c1`, for which the growth in the test with SR leukemia was 51.3%; with RPMI-8226 leukemia, 53.8%; in the test with OVCAR-8 ovarian, 57.2%; in the test on OVCAR-5 ovarian it was 33.3%; in the test on OVCAR-4 ovarian it was 47.7%; in the test with SK-OV-3 ovarian it was 87.2%. The growth was 103% in the test on IGROV1 ovarian; 68% in the test with OVCAR-3 ovarian; 38.1% in the test with HS 578T breast; 52.1% with NCI/ADR-RES ovarian; 64.8% with T-47D breast; 91.3% in the test with BT-549 breast. Further, the growth is 26.2% with MDA-MB-435 melanoma; 33.9% with SW-620 colon; 66.9% in the test on MCF7 breast; 19.1% with HCT-116 colon; 30.6% in the test on HCC-2998 colon; 49.5% in the test with KM12 colon.

With `CCCCCCCCn1ccc2cc(NC(=O)Cn3cc(CN4CCC(C)CC4)nn3)ccc21`, the growth with SR leukemia is -0.808% (active); with RPMI-8226 leukemia it was -40.9% (active); with OVCAR-8 ovarian, 32.8%; in the test with OVCAR-5 ovarian, 76.7%; in the test with OVCAR-4 ovarian, 63%; in the test on SK-OV-3 ovarian, 79.1%. Besides, the growth in the test with IGROV1 ovarian is 39.6%; in the test with OVCAR-3 ovarian, 14.7%; with HS 578T breast it was 59.2%; in the test with NCI/ADR-RES ovarian, 63.1%; with T-47D breast it was 6.9% (active); in the test on BT-549 breast, 78.1%. Besides, the growth with MDA-MB-435 melanoma is -75.6% (active); with SW-620 colon, -72.1% (active); with MCF7 breast, 4.43% (active); in the test with HCT-116 colon, -18.6% (active); in the test on HCC-2998 colon, -78.8% (active); in the test on KM12 colon, 4.72% (active).

For the compound `CN1CCN(Cc2cc(NC(=O)c3cccc(C#Cc4cccc5[nH]nc(N)c45)c3)cc(C(F)(F)F)c2)CC1`, the growth in the test with SR leukemia is -28.7% (active); in the test with RPMI-8226 leukemia, 11.2%; in the test with OVCAR-8 ovarian it was 41%; with OVCAR-5 ovarian, 36.1%; in the test on OVCAR-4 ovarian it was 24.8%; with SK-OV-3 ovarian, 81.6%. In addition, the growth was 11.1% in the test with IGROV1 ovarian; 64.1% in the test on OVCAR-3 ovarian; 22.3% in the test with HS 578T breast; 50.8% in the test with NCI/ADR-RES ovarian; 49% with T-47D breast; 46% in the test with BT-549 breast. Also, the growth was -21.4% (active) in the test on MDA-MB-435 melanoma; -45.2% (active) in the test with SW-620 colon; -23.4% (active) in the test with MCF7 breast; -86.8% (active) in the test with HCT-116 colon; -70.9% (active) in the test on HCC-2998 colon; 13.7% in the test with KM12 colon.
